The source of these data is ChEMBL document CHEMBL2218924, “A broad activity screen in support of a chemogenomic map for kinase signalling research and drug discovery” (Biochem J, 2013).

Assay [1] deals with Tyrosine-protein kinase SYK (Homo sapiens) (UniProt P43405). As to conditions: at 10 µM.
For assay [2], the target named is T1, Mitogen-activated protein kinase kinase kinase 7 (Homo sapiens) (UniProt O43318).
T1 sequence (whole entry): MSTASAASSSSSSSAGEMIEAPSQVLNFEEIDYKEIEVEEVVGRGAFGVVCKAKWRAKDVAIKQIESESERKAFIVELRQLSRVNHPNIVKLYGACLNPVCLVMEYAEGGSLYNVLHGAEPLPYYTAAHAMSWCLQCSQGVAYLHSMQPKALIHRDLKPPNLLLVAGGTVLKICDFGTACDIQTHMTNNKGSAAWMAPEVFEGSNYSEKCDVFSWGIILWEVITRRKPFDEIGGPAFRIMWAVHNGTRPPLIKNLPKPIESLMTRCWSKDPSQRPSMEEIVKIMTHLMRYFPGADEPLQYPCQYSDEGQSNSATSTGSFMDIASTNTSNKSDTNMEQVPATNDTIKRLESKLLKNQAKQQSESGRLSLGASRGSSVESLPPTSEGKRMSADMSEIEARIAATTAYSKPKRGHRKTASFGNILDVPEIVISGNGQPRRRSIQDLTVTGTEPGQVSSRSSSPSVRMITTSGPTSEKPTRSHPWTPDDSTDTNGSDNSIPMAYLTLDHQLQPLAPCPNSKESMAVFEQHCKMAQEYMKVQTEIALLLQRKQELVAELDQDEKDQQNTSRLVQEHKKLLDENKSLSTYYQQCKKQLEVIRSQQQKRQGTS
The following applies: at 1 µM.

Assay [3] deals with T1, Mitogen-activated protein kinase kinase kinase 7 (Homo sapiens). As to conditions: at 10 µM.
Assay [4] concerns the target T2, Serine/threonine-protein kinase TAO1 (Homo sapiens) (UniProt Q7L7X3).
T2 sequence (whole entry): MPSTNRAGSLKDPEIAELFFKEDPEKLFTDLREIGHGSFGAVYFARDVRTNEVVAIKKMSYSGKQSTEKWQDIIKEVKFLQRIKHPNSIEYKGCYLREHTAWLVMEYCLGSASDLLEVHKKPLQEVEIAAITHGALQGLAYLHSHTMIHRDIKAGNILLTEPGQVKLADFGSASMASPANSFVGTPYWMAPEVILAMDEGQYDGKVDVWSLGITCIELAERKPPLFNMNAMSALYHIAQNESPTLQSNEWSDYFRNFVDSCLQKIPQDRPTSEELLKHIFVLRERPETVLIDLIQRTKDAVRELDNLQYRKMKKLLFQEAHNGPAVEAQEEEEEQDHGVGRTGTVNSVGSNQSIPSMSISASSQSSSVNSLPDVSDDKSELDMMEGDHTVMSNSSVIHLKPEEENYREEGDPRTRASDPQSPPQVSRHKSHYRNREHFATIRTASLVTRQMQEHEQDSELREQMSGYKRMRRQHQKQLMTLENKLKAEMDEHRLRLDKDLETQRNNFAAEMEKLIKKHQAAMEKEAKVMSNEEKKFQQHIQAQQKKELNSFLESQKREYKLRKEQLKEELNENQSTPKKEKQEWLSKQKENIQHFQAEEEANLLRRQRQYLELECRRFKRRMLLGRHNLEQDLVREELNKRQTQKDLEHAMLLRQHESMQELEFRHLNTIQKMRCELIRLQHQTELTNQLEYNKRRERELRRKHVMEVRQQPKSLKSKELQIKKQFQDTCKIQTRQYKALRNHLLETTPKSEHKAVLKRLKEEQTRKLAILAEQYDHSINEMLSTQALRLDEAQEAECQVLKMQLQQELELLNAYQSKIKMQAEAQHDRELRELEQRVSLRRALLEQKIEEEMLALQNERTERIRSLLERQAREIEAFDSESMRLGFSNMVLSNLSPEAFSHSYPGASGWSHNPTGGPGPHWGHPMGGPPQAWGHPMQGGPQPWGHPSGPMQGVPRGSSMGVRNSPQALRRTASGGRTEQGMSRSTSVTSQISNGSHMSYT
The following applies: at 10 µM.

Assay [5] addresses T3, Serine/threonine-protein kinase TAO2 (Homo sapiens) (UniProt Q9UL54).
T3 sequence (whole entry): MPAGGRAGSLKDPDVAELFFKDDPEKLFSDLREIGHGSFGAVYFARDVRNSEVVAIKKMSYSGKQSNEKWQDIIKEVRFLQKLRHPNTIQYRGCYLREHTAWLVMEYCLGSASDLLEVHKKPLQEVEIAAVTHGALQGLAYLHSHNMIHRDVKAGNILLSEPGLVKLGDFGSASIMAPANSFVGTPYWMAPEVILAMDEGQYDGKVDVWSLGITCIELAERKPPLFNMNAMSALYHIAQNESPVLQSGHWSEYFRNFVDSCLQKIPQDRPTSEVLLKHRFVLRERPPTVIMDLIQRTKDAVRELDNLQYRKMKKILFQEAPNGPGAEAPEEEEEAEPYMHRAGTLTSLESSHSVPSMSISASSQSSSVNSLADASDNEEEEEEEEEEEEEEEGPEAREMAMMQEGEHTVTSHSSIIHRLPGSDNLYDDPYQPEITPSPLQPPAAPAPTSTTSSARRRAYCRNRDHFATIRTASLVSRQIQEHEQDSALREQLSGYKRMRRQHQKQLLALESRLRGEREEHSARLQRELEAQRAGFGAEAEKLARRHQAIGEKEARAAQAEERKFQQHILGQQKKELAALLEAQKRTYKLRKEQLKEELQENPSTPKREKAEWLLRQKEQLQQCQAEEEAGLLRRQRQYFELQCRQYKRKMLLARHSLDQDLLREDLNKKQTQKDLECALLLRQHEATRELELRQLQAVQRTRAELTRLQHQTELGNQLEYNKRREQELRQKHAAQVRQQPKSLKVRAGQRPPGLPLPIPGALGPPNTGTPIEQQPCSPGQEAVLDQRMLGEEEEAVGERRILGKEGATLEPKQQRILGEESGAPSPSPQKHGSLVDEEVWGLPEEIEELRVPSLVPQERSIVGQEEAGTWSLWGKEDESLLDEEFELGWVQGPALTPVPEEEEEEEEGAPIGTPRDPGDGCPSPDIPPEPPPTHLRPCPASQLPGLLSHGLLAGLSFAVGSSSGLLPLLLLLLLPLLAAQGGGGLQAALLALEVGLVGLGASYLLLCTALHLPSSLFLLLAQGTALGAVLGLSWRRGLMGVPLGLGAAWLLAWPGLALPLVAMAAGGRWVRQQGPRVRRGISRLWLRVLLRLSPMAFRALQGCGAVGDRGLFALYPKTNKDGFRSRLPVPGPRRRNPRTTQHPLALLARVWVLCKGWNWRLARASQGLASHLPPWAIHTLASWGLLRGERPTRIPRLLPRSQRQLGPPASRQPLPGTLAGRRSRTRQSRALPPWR
The following applies: at 1 µM.

The target in assay [6] is T3, Serine/threonine-protein kinase TAO2 (Homo sapiens). As to conditions: at 10 µM.
In assay [7] the target is T4, Serine/threonine-protein kinase TAO3 (Homo sapiens) (UniProt Q9H2K8).
T4 sequence (whole entry): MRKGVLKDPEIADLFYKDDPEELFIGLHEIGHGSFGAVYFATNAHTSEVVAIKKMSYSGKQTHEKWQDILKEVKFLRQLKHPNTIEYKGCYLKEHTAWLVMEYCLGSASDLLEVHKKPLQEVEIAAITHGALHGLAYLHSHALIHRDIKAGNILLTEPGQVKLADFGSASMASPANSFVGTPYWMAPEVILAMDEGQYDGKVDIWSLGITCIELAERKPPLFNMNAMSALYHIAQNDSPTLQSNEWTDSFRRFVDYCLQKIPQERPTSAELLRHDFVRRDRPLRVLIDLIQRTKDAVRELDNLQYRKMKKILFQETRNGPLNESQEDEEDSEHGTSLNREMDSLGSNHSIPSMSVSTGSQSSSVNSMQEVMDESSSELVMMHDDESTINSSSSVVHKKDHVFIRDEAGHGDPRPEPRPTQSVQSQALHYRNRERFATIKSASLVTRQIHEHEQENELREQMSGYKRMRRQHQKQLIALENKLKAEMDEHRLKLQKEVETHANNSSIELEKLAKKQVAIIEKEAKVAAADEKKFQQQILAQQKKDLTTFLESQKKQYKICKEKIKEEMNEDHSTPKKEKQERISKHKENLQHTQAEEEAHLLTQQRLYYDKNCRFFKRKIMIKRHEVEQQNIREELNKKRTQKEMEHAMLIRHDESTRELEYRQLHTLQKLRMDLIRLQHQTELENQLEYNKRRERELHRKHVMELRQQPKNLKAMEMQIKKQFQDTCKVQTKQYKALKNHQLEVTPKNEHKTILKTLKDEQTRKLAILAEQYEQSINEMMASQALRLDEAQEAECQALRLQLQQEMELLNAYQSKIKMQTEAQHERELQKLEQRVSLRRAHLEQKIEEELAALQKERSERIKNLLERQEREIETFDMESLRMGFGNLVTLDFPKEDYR
The following applies: at 1 µM.

The target of assay [8] is T4, Serine/threonine-protein kinase TAO3 (Homo sapiens). The following applies: at 10 µM.

With `CN(C)CCCn1cc(C2=C(c3c[nH]c4ccccc34)C(=O)NC2=O)c2ccccc21`, the residual activity in assay [1] is 57%; in assay [2], 103%; in assay [3] it was 64%; in assay [4], 53%; in assay [5], 101%; in assay [6] it was 49%. In addition, the values for the residual activity in assay [7] and in assay [8] were 88% and 27%, respectively.
